Experimental data as given in PubChem BioAssay AID504339 (National Center for Advancing Translational Sciences (NCATS), 2011).
The whole screen tested about 390,000 compounds, of which about 17,000 (4.4%) were called active. Not shown: some 8% with an inconclusive outcome. The call rests on the fitted dose curve; in most records, active means well fitted inhibition curve with a large enough effect; inconclusive means small, poorly fitted or top-dose-only effect; inactive means no such curve, though single readings can be large or run the other way. For the sample, actives were picked, then their nearest neighbours and some compounds at random.

molecular target: Lysine-specific demethylase 4A (Homo sapiens) (UniProt O75164); test: qHTS Assay for Inhibitors of JMJD2A-Tudor Domain; conditions: AlphaScreen JMJD2A-Tudor / H3K4me3 peptide binding; series mostly up to 114 µM; activity change, negative = inhibition: at the top concentration; further: nearly all actives have a fitted effect of over 50% in size
Sequence (O75164 whole entry, looked up, the tested form may be a part): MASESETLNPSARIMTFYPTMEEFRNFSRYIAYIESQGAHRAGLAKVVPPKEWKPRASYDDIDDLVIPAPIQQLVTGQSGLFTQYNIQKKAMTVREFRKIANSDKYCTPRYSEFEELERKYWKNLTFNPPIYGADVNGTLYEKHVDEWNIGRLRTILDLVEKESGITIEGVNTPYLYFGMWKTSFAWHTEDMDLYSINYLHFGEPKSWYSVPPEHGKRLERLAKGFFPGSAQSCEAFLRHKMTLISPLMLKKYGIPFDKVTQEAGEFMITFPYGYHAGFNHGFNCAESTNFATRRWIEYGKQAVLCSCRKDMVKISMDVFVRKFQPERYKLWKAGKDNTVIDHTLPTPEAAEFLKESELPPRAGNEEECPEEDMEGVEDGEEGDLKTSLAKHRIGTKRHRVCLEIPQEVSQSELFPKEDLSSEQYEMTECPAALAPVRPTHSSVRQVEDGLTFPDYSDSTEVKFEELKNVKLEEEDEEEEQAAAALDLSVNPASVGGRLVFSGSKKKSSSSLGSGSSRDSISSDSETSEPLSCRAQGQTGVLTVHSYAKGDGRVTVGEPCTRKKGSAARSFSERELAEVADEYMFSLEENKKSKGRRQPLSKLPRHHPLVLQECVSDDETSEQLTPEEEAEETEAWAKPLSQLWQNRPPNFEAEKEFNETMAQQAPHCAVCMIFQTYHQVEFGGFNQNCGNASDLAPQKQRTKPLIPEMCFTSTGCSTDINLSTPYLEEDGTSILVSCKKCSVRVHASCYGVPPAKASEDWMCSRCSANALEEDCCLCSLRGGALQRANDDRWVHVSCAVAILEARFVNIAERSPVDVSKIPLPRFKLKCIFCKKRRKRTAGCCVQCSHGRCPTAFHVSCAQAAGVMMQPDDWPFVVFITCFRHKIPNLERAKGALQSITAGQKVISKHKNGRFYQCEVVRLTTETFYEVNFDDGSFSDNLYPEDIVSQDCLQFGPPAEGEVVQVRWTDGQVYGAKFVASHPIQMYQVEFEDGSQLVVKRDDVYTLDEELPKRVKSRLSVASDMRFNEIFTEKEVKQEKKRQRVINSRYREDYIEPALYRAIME
On the % scale 0 is the no-effect control and ±100 the full control effect; potency means the concentration at half of the fitted maximal effect.

Activity change, negative = inhibition, inactive:
Cc1c(NC(=O)CCCOc2ccccc2)cccc1[N+](=O)[O-] -23.9%, Cc1oc2ccc(O)c(CN3CCCCC3)c2c1C(=O)Nc1cccc(C(F)(F)F)c1 -33.7%, COc1ccc(-n2c(SC)nc3sc4c(c3c2=O)CCN(C(C)=O)C4)cc1 -13.3%, Cc1ccc2c(=O)c(C(=O)c3ccc(F)cc3)cn(CC(=O)NC3CCCCC3)c2n1 -17.2%, COc1ccc(OCCn2cc(C(=O)C3CCCCC3)c3ccccc32)cc1 4.12%, Cc1cccc(-n2cnc(C(=O)Nc3cccnc3)c2)n1 6.53%, O=c1c(NCc2cccs2)nccn1-c1ccccc1 -30.5%, O=C(O)c1ccc2c(c1)N(Cc1ccc(F)cc1)C(=O)c1ccccc1S2=O (centres undefined) -20.8%, COc1ccc(Cn2cc(C(=O)c3ccc(C)cc3)c(=O)c3cc(OC)c(OC)cc32)cc1 -31.3%, COn1c(=O)c(=O)n(OC)c2ccccc21 -17.5%, COc1cccc(OC)c1C(=O)Nc1nnc(C(C)C)s1 -3.66%, COc1ccc(CCNC(=O)CCc2c(C)nc3c(c(C)nn3-c3ccc(C)c(C)c3)c2C)c(OC)c1OC -14.5%, Nc1nc(SCc2ccc([N+](=O)[O-])cc2)c2ncn(C3OC(CO)C(O)C3O)c2n1 (centres undefined) -18.2%, CCCCOC(=O)/C(C#N)=C/c1ccc(-c2cccc(C(F)(F)F)c2)o1 -25.2%, O=C1C(=O)N(CCN2CCOCC2)C(c2cccc(Cl)c2)/C1=C(/O)c1ccc2c(c1)OCO2 (centres undefined) -16.7%, Clc1ccccc1-c1cc(COc2ccc3ccccc3c2)no1 186%, O=[S+]([O-])(c1ccc2c(c1)OCCO2)N1CCN([S+](=O)([O-])c2c(Cl)cc(Cl)cc2Br)CC1 -18.5%, CCC(=O)c1ccc(OCC(=O)Nc2ccc(N3CCCCC3)cc2)cc1 -7.05%, CCOc1ccc2oc(=O)cc(CN3CCN(C(=O)c4ccc(F)cc4)CC3)c2c1 -17.9%, COC(=O)c1c(NC(=O)C(=O)N2CCCCC2)sc2c1CC(C)(C)OC2 -1.38%, COc1cc(C(=O)N2CCN(C(=O)COc3cccc(C)c3)CC2)cc(OC)c1OC -13.1%, CCOC(=O)N1CCN(CC(=O)Nc2ccc(F)cc2)CC1 -2.13%, CCC(=O)N1CCc2cc(S(=O)(=O)NC(C(=O)NCCc3ccc(C)cc3)C(C)C)ccc21 (centres undefined) -18.3%, CC(=O)N1CCc2cc(S(=O)(=O)NC(Cc3ccccc3)C(=O)NCc3ccc(C)cc3)ccc21 (centres undefined) -24%, CCOc1ccc(C2CC(=O)c3c([nH]c(C(=O)OCc4ccccc4)c3C)C2)cc1 (centres undefined) -34.6%, O=C(NC(c1ccco1)c1cc(Cl)c2cccnc2c1O)c1ccccc1 (centres undefined) -23.4%, COc1ccc2[nH]cc(CCN3C(=O)c4ccc(C(=O)O)cc4C3=O)c2c1 -10.6%, Cc1ccc(CCNC(=O)c2ccc(CS(=O)(=O)Cc3cccc(C)c3)o2)cc1 -25.1%, COc1ccc(C(=O)CCc2ccccc2O)c(OC)c1 -12.3%, COc1ccc(-c2cn3c(C)c(C(=O)Nc4cc(C)cc(C)c4)sc3n2)cc1 -14.4%, CCCCNC(=O)C1CCC(=O)N1CCc1ccccc1 (centres undefined) -11.4%, CCn1cc(C(=O)N2CCN(c3cc(C)ccc3C)CC2)c(=O)c2cc(S(=O)(=O)N(C)C3CCCCC3)ccc21 -23%, CC(c1ccco1)N(C(=O)Nc1ccccc1)C1CCCCC1 (centres undefined) -15.1%, FC(F)(F)c1cc(Nc2nc3ccccc3c3nncn23)ccc1Cl -8.56%, COc1ccc(-c2nnc(SCC(=O)Nc3ccc(C(C)C)cc3)nc2-c2ccc(OC)c(OC)c2)cc1OC -8%, COc1ccccc1C(=O)Nc1c(C(=O)N(C)Cc2ccccc2)sc2nc(C)c(Cl)c(C)c12 -16.8%, Cc1ccc(-n2ncc3c(N4CCC(C(N)=O)CC4)ncnc32)cc1 -5.2%, CC(Oc1ccccc1[N+](=O)[O-])C(=O)N/N=C/c1ccoc1 (centres undefined) -15.2%, Cc1oc2ncnc(N3CCCCC3)c2c1C(=O)N1CCN(c2cccc(Cl)c2)CC1 -35.6%, O=C(Nc1cc(Cl)cc(Cl)c1)c1ccc2c(c1)N(Cc1cccc(Cl)c1)C(=O)c1ccccc1S2=O (centres undefined) -1.28%, Cc1cccc(NC(=O)N2CCC(CN3CCc4ccccc4C3)CC2)c1C 0.66%, Cc1cc(-c2ccccc2)n2nc(-c3ccccc3)cc2n1 260%, Cc1onc(-c2ccc(F)cc2F)c1C(=O)Nc1cccc(C(F)(F)F)c1 11%, O=C(COc1ccccc1)OCc1cc(=O)n2nc(-c3cccs3)sc2n1 -35%, CSc1nc(Nc2ccc(F)cc2)cc(-c2ccccc2)n1 43.4%, CCOC(=O)c1nnn(CC(=O)NC(=O)Nc2ccccc2F)c1C(=O)OCC -9.21%, Cc1cccc(-n2ccnc2SCC(=O)Nc2cc(C(F)(F)F)ccc2Cl)c1 -32.9%, CCOc1ccc(C(=O)N2CCN(CCc3ccccn3)CC2)cc1 -17.5%, CCc1ccccc1N1C(=O)CN(S(=O)(=O)CC)CC1(C)C(=O)NC1CCCCC1 (centres undefined) -4.62%, COc1ccc(/C=C/c2noc(-c3ccccc3O)n2)cc1OC -1.37%, CCOc1ccc(C(=O)CCN2CCOCC2)cc1 -11.5%, CC(C)(C)OC(=O)N1CCC(c2c(C(=O)N3CCc4ccccc4C3)cnn2-c2ccc(F)cc2)CC1 -18.4%, CCCCN1C(=O)C(C)=C(C)C1OCCc1ccc(OC)c(OC)c1 (centres undefined) -2.62%

Potency, active:
COc1ccc2sc(N(CCCN(C)C)C(=O)c3ccc(S(=O)(=O)N(C)C4CCCCC4)cc3)nc2c1 56.2 µM, COCCNC(=O)Nc1ccc2nc(-c3ccco3)c(-c3ccco3)nc2c1 20 µM, COc1ccc(NC(=O)C2C3C=CC(C3)C2C(=O)NCc2ccccn2)c(OC)c1 (centres undefined) 50.1 µM, N#Cc1c(N)sc2c1CCN(C(=O)OCc1ccccc1)C2 56.2 µM, CN(CC(=O)NCc1ccc(Cl)cc1)S(=O)(=O)c1cccs1 89.1 µM, Cn1nnc(NC(=S)NC(=O)c2ccccc2)n1 5.01 µM, CCn1c(=S)[nH]c2cc(S(=O)(=O)N3CCOCC3)ccc21 17.8 µM, CN(C)CCCn1c(-c2ccc(Cl)cc2)csc1=Nc1ccccc1 39.8 µM, COc1ccc(Cl)cc1NC(=O)CCS(=O)(=O)c1ccc(Br)cc1 22.4 µM, COc1ccc(C2Nc3ccc(NC(=O)COC(C)=O)cc3C(=O)N2Cc2ccccc2)cc1COc1ccc(NC(C)=O)cc1 (centres undefined) 79.4 µM, Cc1cc(=O)oc2cc(OC(C)C(=O)Nc3ccc(N4CCOCC4)cc3)ccc12 (centres undefined) 89.1 µM
